Shown are actives, neighbours in structure and some others; about 9.3% of the full set was active somewhere.
FMDV antiviral: antivirals against foot and mouth disease virus; hit rate 1.2% among 410,000; FMDV antiviral cell-based qHTS; Potency, µM (highest dose often 57.9 µM), for inactives: top-dose activity change, negative = inhibition, usual class: inhibitors; AID 1159524; calls by dose curve; tested in HEK293T cells; also: read-out not given here; potency is read from the fitted curve at half-maximal effect; nearly all actives have a fitted effect of over 45% in size
Vaccinia mCherry: vaccinia inhibition (mCherry reporter); Vaccinia virus mCherry reporter infection, fluorescence; Potency, µM (top dose mostly 36.5 µM), for the others: top-dose activity change, negative = inhibition, hits mostly inhibitors; hit rate 0.63% among 310,000; calls by dose curve; tested in A549 cells; also: potency is read from the fitted curve at half-maximal effect; nearly all actives have a fitted effect of over 35% in size
Vaccinia Venus: vaccinia inhibition (Venus reporter) | Vaccinia virus Venus reporter expression, fluorescence | Potency, µM (top dose mostly 36.5 µM), inactives show at the highest dose activity change, negative = inhibition, hits mostly inhibitors | hit rate 0.46% among 330,000 | AID 720580; calls by dose curve; tested in A549 cells; also: potency is read from the fitted curve at half-maximal effect; nearly all actives have a fitted effect of over 30% in size
HCMV antiviral: human cytomegalovirus inhibition | HFF cells, HCMV-luciferase reporter, 72 h; hits give low values | activity change, negative = inhibition, % at 57.5 µM | hit rate 4.5% among 410,000 | AID 1259415; in the data active = activity change below about -60%; inconclusive = no clear call, values can overlap the other calls; inactive = above about -39%
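Steps: HFFs plated, 16 h 37C; compounds added; HCMV-luciferase added to MOI 1 PFU/cell; 72 h 37C; OneGlo reagent, 5 min room temperature; luminescence read, normalized to controls.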
HCV inhibitor: inhibitors of hepatitis C virus infection. Potency, µM (titrated, usually from 41.8 µM), for inactives: at the top dose activity change, negative = inhibition, actives largely listed as inhibitors. hit rate 3.4% among 340,000. Huh7.5.1 HCVcc-Cre infection, luciferase reporter, 44 h; also: potency is read from the fitted curve at half-maximal effect
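After 44 h co-culture of compound, cells and HCVcc-Cre (~0.5 moi), substrate is added for 15 min at room temperature and luciferase measured over 15 sec. Cells were seeded at 1,000/well and pre-cultured 4 h.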
Sm TGR block: inhibitors of Schistosoma mansoni thioredoxin glutathione reductase; purified TGR, DTNB reduction, TNB absorbance 405 nm; Potency, µM (doses to about 114 µM), without a hit: top-dose activity change, negative = inhibition, most hits filed as inhibitors; hit rate 3% among 360,000; AID 485364; also: potency is read from the fitted curve at half-maximal effect; nearly all actives have a fitted effect of over 60% in size
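Kinetic colorimetric format: TGR-catalysed, NADPH-driven DTNB reduction monitored via TNB absorbance. Enzyme dispensed at 20 nM; compound exposure 15 min at room temperature before reaction start.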
An asterisk follows results filed as active; i = inactive; ? = inconclusive; · = no result given; + = active, no number; [ ] = dose if it differs, or a comment. Unless noted, calls follow the shape of the dose curve; as a rule, active = well fitted curve in the direction sought with a large enough effect; inconclusive = small, poorly fitted or top-dose-only effect, or another doubt; inactive = no such curve, though single readings can be large; an effect the other way counts as inactive or inconclusive. % is scaled to controls: 0 for no effect and ±100 for the full control effect.

SMILES	FMDV antiviral	Vaccinia mCherry	Vaccinia Venus	HCMV antiviral	HCV inhibitor	Sm TGR block
CC(=O)Nc1ccc(OC(=O)C(CCS(C)(=O)=O)N2C(=O)c3ccccc3C2=O)cc1 (configuration not stated)	10%	i	-18%	14	9%	0%
COc1cccc(Cn2ncc3c4sc(Br)cc4n(C)c3c2=O)c1	·	·	·	·	·	-1%
CCOc1ccccc1NC(=O)c1ccc(F)c(S(=O)(=O)NCc2ccc3c(c2)OCO3)c1	12%	-16%	-7%	?	·	1%
O=C(Cc1ccccc1)OC(COCc1ccccc1)CN1CCOCC1 (configuration not stated)	-15%	·	-10%	-88*	8%	-5%
O=C(CCc1nnc2n(Cc3ccc(F)cc3)c(=O)c3ccccc3n12)N1CCN(c2ccccn2)CC1	?	·	·	-19	14µM*	-9%
CC1=NN(c2nc(N)nc(/C(C#N)=C/c3ccc([N+](=O)[O-])o3)n2)C(C)(C)C1	?	-3%	9%	32	8.9µM*	·
COc1cccc(NC(=O)c2oc3ccc(S(=O)(=O)N(C)C4CCCCC4)cc3c2C)c1	-13%	i	-10%	-34	·	3%
CCOC(=O)C1(Cc2cccc(OC)c2)CCN(C/C=C/c2ccccc2)CC1	?	-24%	-22%	-38	-17%	0%
Cc1cc(C(C)(C)C)cc(C)c1Cn1c2[n+](c3ccc(C(F)(F)F)cc31)CCCCC2	28µM*	i	-6%	-95*	7.1µM*	-2%
CC1c2cc3c(cc2CCN1C(=O)c1ccc(Br)cc1)OCCCO3 (configuration not stated)	?	·	·	-15	-5%	-5%
CCN(CC(=O)Nc1ccc(NC(C)=O)cc1)C(=O)c1oc2ccccc2c1C	-7%	-15%	-14%	-14	6%	-6%
O=C(Nc1ccc(Oc2cccnc2)cc1)C1CCN(Cc2cccc(Cl)c2)CC1	-12%	·	·	-79*	?	4%
Cc1ccc(Cl)cc1N1CCN(C(=O)C2CCN(S(=O)(=O)c3c(C)nn(C)c3C)CC2)CC1	32µM*	-9%	-24%	-37	11µM*	-9%
CC(C)c1ccccc1NC(=S)NC(C)c1ccccc1 (configuration not stated)	-6%	?	-15%	-87*	-16%	0%
COc1ccc(C(=O)Nc2nc3ccc(OC)cc3s2)cc1	28%	·	·	23	?	-11%
CCOC(=O)c1ccc(Nc2nnc3nc(C)cc(C)n23)cc1	-13%	·	-8%	-18	5%	-1%
O=C(COc1ccc(Cl)cc1)Nc1ccc(O)c(-c2nc3ccccc3s2)c1	-15%	-7%[7.34 µM]	-2%[7.34 µM]	32	·	-6%
COc1cccc(CNC(=O)Cn2c(=O)c3cccn3c3ccccc32)c1	-11%	·	·	-66*	-1%	-1%
COC(=O)c1[nH]c2ccc(C)cc2c1NC(=O)CCN1CCN(Cc2ccc3c(c2)OCO3)CC1	?	-2%	-21%	-39	20µM*	-17%
CCOCCCNC(=O)c1cc(Sc2nnc(C)s2)nc2ccccc12	-15%	-6%	-12%	-26	10µM*	0%
Cc1cc2oc(C(=O)Nc3ccc(S(=O)(=O)Nc4ncccn4)cc3)c(C)c2cc1Cl	-18%	-10%	-20%	15	3%	1%
CNS(=O)(=O)c1cn(CC(=O)N2CCN(c3ccc(OC)cc3)CC2)cc1S(=O)(=O)NC	-2%	-8%	-6%	?	·	5%
Clc1ccc2nc(-c3cccc(SC4CCCCC4)c3)c(NCc3ccccc3)n2c1	-31%	-10%	-9%	-12	-4%	-7%
COc1ccc(CN2CCC(n3nccc3NC(=O)c3cccc(F)c3)CC2)cc1O	3%	i	-11%	-87*	-19%	19%
Cc1noc(/C=C/c2cccnc2)c1[N+](=O)[O-]	14µM*	·	·	-98*	?	?
SMILES	FMDV antiviral	Vaccinia mCherry	Vaccinia Venus	HCMV antiviral	HCV inhibitor	Sm TGR block
Fc1cnc(Cl)nc1NC1CCCCC1	-11%	·	·	3	7%	5%
CC1CCCCC1NC(=S)Nc1ccc(SC(F)F)cc1 (configuration not stated)	-9%	·	?	-100*	11µM*	-3%
Cc1cccc(NC(=O)C2(C)CC3c4ccccc4C2c2ccccc23)c1C (configuration not stated)	-29%	-22%	-32%	?	15%	-8%
CCN(CC)CC(O)CN(c1ccccc1)S(=O)(=O)c1ccc2ccccc2c1 (configuration not stated)	-3%	?	-28%	-67*	7%	-3%
O=[N+]([O-])c1cc(C2Nc3cccc4cccc(c34)N2)ccc1Cl	?	-23%	-10%	-18	?	-26%
COc1ccc(C(=O)Nc2ccc3nc(N4CCC(C)CC4)cc(C)c3c2)cc1	32µM*	-14%	-12%	-28	·	-17%
O=C(c1ccccc1)n1nc(-c2ccco2)nc1NCc1cccs1	19%	i	-16%	15	·	-20%
CC(=O)NC(CC(=O)Nc1nc(-c2ccc(N(C)S(C)(=O)=O)cc2)cs1)c1ccccc1 (configuration not stated)	-24%	?	1%	0	11µM*	6%
c1ccc(-c2ccc(CN3CCN(c4ncccn4)CC3)cc2)cc1	-18%	·	·	12	6%	4%
COc1ccc2[nH]cc(CCN=C(NC(=O)c3ccccc3F)Nc3nc(C)cc(C)n3)c2c1	-12%	-23%	1%	-66*	·	7%
COc1cc(CN2CCNC(=O)C2CC(=O)O)cc(OC)c1 (configuration not stated)	7%	8%	0%	-10	21%	-12%
CC(=O)Oc1c2c(c(CC=C(C)C)c3c1C(=O)C1=CC4CC5C(C)(C)OC(C/C=C(\C)C(=O)O)(C4=O)[C@]15O3)OC(C)(CCC=C(C)C)C=C2 (some centres not stated)	4µM*	11µM*	?	·	·	·
Nc1sc2c(c1C(=O)NC1CCS(=O)(=O)C1)CCCC2 (configuration not stated)	-3%	-4%	-5%	15	?	22µM*
COc1ccc2c(c1OC)C(=O)OC2N1C(=O)CC[C@H]1C(=O)NCC1CCCO1 (some centres not stated)	-14%	-10%	-12%	1	0.56µM*	6%
CN(/N=C/c1ccc(Br)o1)C1=NS(=O)(=O)c2ccccc21	-15%	-18%	-16%	-25	-16%	45µM*
O=C(/C=C/c1ccco1)Nc1ccc(Oc2ccc(Cl)cc2)cc1	?	?	?	-68*	8.9µM*	-36%

Screening results as filed in PubChem BioAssay.
